Inconclusive results are not listed. Where a call stands in place of a potency, no number is given. Active and inactive are the calls of the source. Calls come from the whole dose curve; as a rule, active = well fitted inhibition curve with a large enough effect; inconclusive = small, poorly fitted or top-dose-only effect; inactive = no such curve, though single readings can be large or run the other way.
Potency is the fitted concentration of half-maximal effect.

In this test the test system is Zika virus NS2B-NS3 protease (unlinked). Description: Optimization of GU AMC qHTS for Zika virus inhibitors: Unlinked NS2B-NS3 protease assay (AID 1347151). Note: nearly all actives have a fitted effect of over 80% in size. The conditions noted are these: recombinant ZIKV NS2B-NS3 protease, fluorogenic AMC substrate; series mostly up to 52.5 µM. The source says: Avindra Nath, Ph.D., National Institute of Neurological Disorders and Stroke (NINDS), Bethesda, MD
Radhakrishnan Padmanabhan, Ph.D., Georgetown University (GU), Washington D.C.
Zika Virus causes congenital defects, including microcephaly and is associated with Guillain-Barre syndrome, eningoencephalitis and myelitis in infected adult. […] Using a target-based approach, we hope to establish a screening paradigm to uncover novel, cell-active NS2B-NS3 protease (Zika Virus) specific inhibitors from NCATS' collection of small molecules using qHTS.
Early Translation Branch (ETB)
National Center for Advancing Translational Sciences (NCATS), Rockville, MD
National Institute of Health (NIH), Bethesda, Maryland
Padmanabhan lab provided the NS2B hydrophilic domain and NS3 protease domain in a noncovalent complex used for the unlinked assay. Control compound aprotinin is obtained from Thermo Scientific (#78432; Waltham, Massachusetts). NS2B-NS3 AMC substrate (Bz-Nle-Lys-Arg-Arg-AMC; Nle-KRR-AMC) purchased from Bachem (#I-1995; Torrance, CA). Ac-VKTGKR-AMC purchased from Genscript or Bachem, Ac-FAAGKR-AMC purchased from Genscript, Ac-GLVKRR-AMC purchased from Genscript, Ac-LKKR-AMC purchased from Genscript.
GU AMC unlinked NS2B-NS3 protease qHTS protocol:
Briefly, 3 microL of Zika virus unlinked NS2B-NS3 protease (25 nM for linked final concentration), in assay buffer (10 mM Tris-HCl pH 8.0 with 0.01% Tween 20) was dispensed into a 1,536-well solid-bottom black plate (Greiner Bio One, Monroe, NC). Twenty-three nL of compounds (final concentration range 7.28 nM to 114 microM) or control Aprotinin (final concentration range 3.47 nM to 114 microM) were transferred via Wako Pin-tool (Wako Automation, Richmond, VA). […] Plates were then read immediately on a ViewLux High-throughput CCD imager (PerkinElmer, Waltham, MA) equipped with standard UV fluorescence optics (340(30) nm excitation, 450(20) nm emission) then incubated (room temperature, protected from light) for 15 minutes (~20% conversion). The change in fluorescence intensity over the 15-minute reaction period was normalized against no-inhibitor and no-enzyme controls and the resulting percent inhibition data were fitted to a 4-parameter Hill equation. Aprotinin was used as the intraplate control.
`NCCCCNCCCN`: the Potency result was “inactive”.

In the case of `C[C@H](Cc1ccc(O)c(O)c1)[C@@H](C)Cc1ccc(O)c(O)c1`, the Potency is 9.47 µM (active).

Regarding `CCOC(=O)C(C)Oc1cccc2c(=O)n(CC(=O)Nc3ccc4c(c3)OCCO4)ccc12` (stereo not given), the Potency was 21.2 µM (active).

For the compound `Cc1cccc(-c2[nH]ncc2-c2ccc3ncccc3n2)n1`, the Potency entry is “inactive”.

On to `S=c1nc[nH]c2nc[nH]c12`, for which the Potency result is “inactive”.

Turning to `Cc1cccc(C#Cc2ccccc2)n1`, the Potency result is “inactive”.

For the compound `CCN(CC)CCOc1ccc(Nc2ncc3cc(-c4c(Cl)cccc4Cl)c(=O)n(C)c3n2)cc1`, the Potency result was “inactive”.

In the case of `CC(=O)NC[C@H]1CN(c2ccc(N3CCOCC3)c(F)c2)C(=O)O1`, the Potency entry was “inactive”.

Take `Cc1cc(Cl)ccc1OCCCC(=O)NO`: the Potency result was “inactive”.

`CNC[C@H](O)c1ccc(O)c(O)c1`: the Potency result was “inactive”.

`CC(C)c1ccc2c(c1)c(SC(C)(C)C)c(CC(C)(C)C(=O)O)n2Cc1ccc(Cl)cc1`: the Potency was 1.34 µM (active).

As for `c1cnc2cc3c(cc2n1)C1CNCC3C1`, the Potency entry is “inactive”.

As to `COc1ccccc1N1CCN(CCN(C(=O)C2CCCCC2)c2ccccn2)CC1`, the Potency entry was “inactive”.

Consider `Nc1nc(OCc2ccccc2)c2[nH]cnc2n1`, for which the Potency entry is “inactive”.

Take `Nc1nc(N)c(N=O)c(OCC2CCCCC2)n1`: the Potency result was “inactive”.

In the case of `Cc1cc(O)c2c(c1)C(=O)c1cc(O)cc(O)c1C2=O`, the Potency is 15 µM (active).

With `Clc1ccc2c(N3CCN(CCCN4CCN(c5ccnc6cc(Cl)ccc56)CC4)CC3)ccnc2c1`, the Potency result was “inactive”.

On to `O=c1cc(N2CCOCC2)oc2c(-c3ccccc3)cccc12`, for which the Potency was 26.7 µM (active).

For the compound `Cc1nc(Nc2ncc(C(=O)Nc3c(C)cccc3Cl)s2)cc(N2CCN(CCO)CC2)n1`, the Potency was 398 µM (active).

On to `O=c1c(O)c(-c2cc(O)c(O)c(O)c2)oc2cc(O)cc(O)c12`, for which the Potency is 21.2 µM (active).

With `C[C@@H](N)C1CCC(C(=O)Nc2ccncc2)CC1` (stereo not given in full), the Potency result is “inactive”.

Consider `O=c1ccc2ccc(O)c(O)c2o1`, for which the Potency entry was “inactive”.

Consider `CC(C)C[C@H](NC(=O)[C@H](Cc1ccccc1)NC(=O)c1cnccn1)B(O)O`, for which the Potency result was “inactive”.

Turning to `O=C1c2c(O)cc(O)cc2OC(c2ccc(O)c(O)c2)C1O` (stereo not given), the Potency entry is “inactive”.

Turning to `O=C1c2ccccc2-c2n[nH]c3cccc1c23`, the Potency was 11.9 µM (active).

Take `CCN(CC)C(=S)SSC(=S)N(CC)CC`: the Potency result was “inactive”.

`COc1ccc2cc([C@H](C)C(=O)O)ccc2c1`: the Potency is 23.8 µM (active).

Regarding `O=C(O)c1cccnc1Nc1cccc(C(F)(F)F)c1`, the Potency result was “inactive”.

Regarding `NC(=NCc1ccccc1)NC(=O)c1nc(Cl)c(N)nc1N`, the Potency was 26.7 µM (active).

Regarding `O=C(c1ccccc1)c1ccc2n1CCC2C(=O)O` (stereo not given), the Potency entry is “inactive”.

On to `CCc1nc(N)nc(N)c1-c1ccc(Cl)cc1`, for which the Potency result was “inactive”.

`CN(C)CCCC1(c2ccc(F)cc2)OCc2cc(C#N)ccc21` (stereo not given): the Potency result is “inactive”.

In the case of `CN(C)C(=O)[C@H](O)[C@H](Cc1ccccc1)NC(=O)c1cc2cc(Cl)ccc2[nH]1`, the Potency was 26.7 µM (active).

For the compound `NNc1nncc2ccccc12`, the Potency entry is “inactive”.

As for `Oc1ccc2ccccc2c1SSc1c(O)ccc2ccccc12`, the Potency is 10.6 µM (active).

`O=C(CCc1ccc(O)cc1)c1c(O)cc(O)cc1O`: the Potency result is “inactive”.

Take `CC1(C)NC(=O)N(c2ccc([N+](=O)[O-])c(C(F)(F)F)c2)C1=O`: the Potency result was “inactive”.

Turning to `CC(=O)N1CCN(c2ccc(OC[C@H]3CO[C@](Cn4ccnc4)(c4ccc(Cl)cc4Cl)O3)cc2)CC1`, the Potency entry was “inactive”.

On to `CC1(C)C(=O)N(CCN2CCC(C(=O)c3ccc(F)cc3)CC2)c2ccccc21`, for which the Potency entry was “inactive”.

As to `C[C@@H](c1ncncc1F)[C@](O)(Cn1cncn1)c1ccc(F)cc1F`, the Potency entry was “inactive”.

These data come from PubChem BioAssay (NCATS).
